High-throughput results deposited in PubChem by National Center for Advancing Translational Sciences (NCATS).
DT40 TDP1 CPT: DT40-hTDP1 cell growth loss with CPT; chicken DT40 Tdp1-/-;hTDP1 cells + 20 nM CPT, ATP luminescence, 48 h; Potency, µM (titrated, usually from 46.2 µM), for inactives: top-dose activity change, negative = growth inhibition, actives largely listed as inhibitors; actives 12% (n = 420,000); also: potency is read from the fitted curve at half-maximal effect; nearly all actives have a fitted effect of over 55% in size
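Chicken DT40 Tdp1-/- cells stably complemented with human TDP1 were seeded at 400 cells/well in medium containing 20 nM camptothecin, exposed to pin-transferred compounds, and grown at 37 °C for at least 48 hr. Viability was read as ATP luminescence.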
TDP1 inh: inhibitors of human tyrosyl-DNA phosphodiesterase TDP1. Q9NUW8. recombinant TDP1, AlphaScreen DNA substrate cleavage. Potency, µM (series often up to 130 µM), without a hit: at the top dose activity change, negative = inhibition, hits mostly inhibitors. actives 0.28% (n = 350,000). AID 485290; also: potency is read from the fitted curve at half-maximal effect; nearly all actives have a fitted effect of over 40% in size
Target sequence (Q9NUW8 whole entry, looked up): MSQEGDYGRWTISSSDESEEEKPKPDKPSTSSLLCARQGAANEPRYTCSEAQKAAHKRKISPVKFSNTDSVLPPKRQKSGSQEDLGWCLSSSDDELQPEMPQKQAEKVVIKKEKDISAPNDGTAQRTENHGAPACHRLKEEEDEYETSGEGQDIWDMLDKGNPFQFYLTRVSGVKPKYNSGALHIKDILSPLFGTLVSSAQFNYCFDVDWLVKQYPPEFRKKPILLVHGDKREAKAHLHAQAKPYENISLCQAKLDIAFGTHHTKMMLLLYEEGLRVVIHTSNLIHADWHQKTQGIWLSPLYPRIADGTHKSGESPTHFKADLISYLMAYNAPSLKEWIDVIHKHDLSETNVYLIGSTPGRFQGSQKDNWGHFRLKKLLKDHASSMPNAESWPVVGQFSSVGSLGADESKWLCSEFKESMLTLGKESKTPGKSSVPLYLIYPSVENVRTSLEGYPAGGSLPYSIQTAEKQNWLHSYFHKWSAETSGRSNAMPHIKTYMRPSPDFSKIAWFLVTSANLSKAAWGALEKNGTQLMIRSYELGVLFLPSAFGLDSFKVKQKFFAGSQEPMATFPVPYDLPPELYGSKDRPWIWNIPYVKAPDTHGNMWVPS
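Signal: AlphaScreen proximity between streptavidin donor and anti-FITC acceptor beads on intact substrate. Reaction: Tdp1 1 nM, substrate 15 nM final, 5 min RT after 15 min compound preincubation.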
Six1-Eya2 blk: inhibitors of human Six1/Eya2 interaction; Q15475+O00167; AlphaScreen GST-Six1/His-Eya2 binding, biochemical; stronger effect = lower value; activity change, % (concentration not given with the values); actives 0.56% (n = 360,000); AID 651725; in the data active = activity change below about -65%; inconclusive = mostly about -30% to -63%
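Six1/Eya2 binding was read as AlphaScreen signal after compounds were pinned into GST-Six1 plus His-tagged Eya2 (5X stock 250/500 nM) in pH 8.0 Tris/NaCl/TCEP buffer, beads added, then incubated 1 h, 37 C, dark.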
IL1B secr inh: inflammasome signaling inhibition, IL-1 beta readout. THP-1 LPS/ATP IL-1B secretion, AlphaLISA, 16 h; stronger effect = lower value. activity change, % at 57.5 µM. actives 4.7% (n = 360,000); in the data active = activity change below about -50%; inconclusive = mostly about -30% to -49%
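Secreted IL-1B measured by AlphaLISA bead assay after 16 h compound exposure of THP-1 cells; compounds (final up to 57.5 uM) added 1 h before LPS (250 ng/mL) and ATP (1.25 mM) stimulation; lower signal means less secretion.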
DT40 TDP1 no CPT: qHTS for Inhibitors of human tyrosyl-DNA phosphodiesterase 1 (TDP1): qHTS in cells in absence of CPT; Potency, µM (doses to about 46.2 µM), inactives show top-dose activity change, negative = growth inhibition, actives largely listed as inhibitors; AID 686978, 2013; actives 15% (n = 420,000); DT40 Tdp1-/- hTDP1 cells, no CPT, ATP luminescence, 48 h; also: potency is read from the fitted curve at half-maximal effect; nearly all actives have a fitted effect of over 55% in size
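Chicken DT40 Tdp1-/- cells complemented with human TDP1, screened without camptothecin (DMSO vehicle only), 400 cells/well. Compounds pin-transferred, cells incubated at 37 °C for at least 48 hr. Growth read as ATP-dependent luminescence (CellTiter-Glo, 30 min at RT).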
CtBP-E1A blk: inhibitors of CtBP/E1A interaction; actives 0.49% (n = 340,000); AID 651724; activity change, % (no concentration beside the values); AlphaScreen GST-E1A/His-CtBP binding, 1536-well; stronger effect = lower value; in the data active = activity change below about -65%; inconclusive = mostly about -30% to -63%
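Homogeneous bead-based format: GST-tagged E1A captured on glutathione donor beads, His-tagged CtBP on nickel acceptor beads; compounds precede bead addition by 2 h at 37 °C.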
Starred values were filed as active, the others as inactive; ? = inconclusive; nt = no result given; [ ] = dose if it differs, or a comment. The list is not random: actives were taken first. Their share in the collection is about 18%. Unless noted, calls follow the shape of the dose curve; as a rule, active = well fitted curve in the direction sought with a large enough effect; inconclusive = small, poorly fitted or top-dose-only effect, or another doubt; inactive = no such curve, though single readings can be large; an effect the other way counts as inactive or inconclusive. % is scaled to controls: 0 for no effect and ±100 for the full control effect.

SMILES	DT40 TDP1 CPT	TDP1 inh	Six1-Eya2 blk	IL1B secr inh	DT40 TDP1 no CPT	CtBP-E1A blk
COc1ccc(SN=C2C(C)=CC(=O)C=C2C)cc1	?	-11%	-16	?	9.2µM*	-12
Cc1ccc2c(c1)cc(CN(Cc1ccco1)C(=O)COc1ccccc1)c1nnnn12	?	7%	-16	?	23µM*	-1
O=C(Cn1cc(/C=C\[N+](=O)[O-])c2ccccc21)Nc1ccccc1	21µM*	2%	1	-96*	15µM*	3
CCC(C)(C)c1nnc(NC(=O)C2CC(=O)N(CCc3ccc(F)cc3)C2)s1 (configuration not stated)	2%	7%	0	38	-5%	4
O=C(Oc1ccc([N+](=O)[O-])cc1)C1CC(=O)N(c2ccc3c(c2)OCCO3)C1 (configuration not stated)	1%	nt	-1	6	3%	-11
CCCCN1C(=O)C(CC(=O)NCCCCc2ccccc2)CC(C(=O)N2CCOCC2)=C1C (configuration not stated)	3%	nt	-3	5	-10%	1
COC(=O)c1c(S(N)(=O)=O)c2ccccc2n1C	8%	6%	-1	-17	-25%	3
Cc1cccc(C(=O)Nc2sc3c(c2C(=O)O)CCCC3)c1	16µM*	nt	4	-13	?	-11
Cc1ccc(C(NC(=O)Nc2ccccn2)C(Cl)(Cl)Cl)cc1F (configuration not stated)	?	0%	10	56	21µM*	-3
COc1ccc(OC)c(CCNC(=O)C2=C(C)C(=O)OC23CCC(C)CC3)c1 (configuration not stated)	-1%	7%	nt	nt	?	nt
Cc1ccc(CN2CCSc3ccc(C(=O)NCC(C)c4ccccc4)cc32)cc1 (configuration not stated)	?	9%	nt	nt	23µM*	nt
CCn1cc(C(=O)O)c(=O)c2cc(F)c(N3CCN(C(=O)Nc4ccccc4)CC3)cc21	21µM*	0%	-7	?	23µM*	4
COc1ccc(C(=O)Nc2ccc(N3CCOCC3)cc2)cc1S(=O)(=O)N1CCOCC1	-17%	5%	-4	9	-9%	12
CCOc1ccc(NC(=O)CN2CCCC2c2cccs2)cc1S(=O)(=O)N1CCCC1 (configuration not stated)	-9%	1%	-1	3	?	-2
O=S(=O)(Nc1cnc2ccccc2c1)N1CCCCCC1	21µM*	7%	-7	23	13µM*	3
O=C(COc1ccccc1)NCCc1csc(-c2ccc(F)cc2)n1	15µM*	3%	nt	nt	?	nt
Cc1nc(CC(=O)Nc2nc(-c3ccccc3)cs2)cs1	-4%	5%	-2	-11	-26%	-1
Cc1cccc(C(=O)N2[C@@H](C(C)C)COc3cc(Br)ccc3S2(=O)=O)c1	?	nt	7	-3	?	6
CC(=O)c1cccc(NC(=O)CSc2ncc(C(=O)Nc3ccccc3)c(=O)n2C)c1	7.3µM*	-7%	4	3	7.3µM*	-27
COc1ccc(OC)c(/C=N/N2CCN(c3ccc(Cl)cc3)CC2)c1	?	nt	-3	-13	?	nt
CCN(CC)c1ccc(C(=C2C=CC(=[N+](CC)CC)C=C2)c2ccc(N(CC)CC)cc2)cc1	0.92µM*	nt	-78*	?	0.73µM*	-90*
Cc1ccc(NC(=O)Cn2nnc(C(=O)NCc3ccc4c(c3)OCO4)c2N)cc1Cl	-11%	1%	nt	nt	5%	nt
CCOC(=O)c1[nH]c2c(c1Cc1ccccc1OC)C(=O)CC(c1ccc(OCC)cc1)C2 (configuration not stated)	8.2µM*	8%	nt	nt	9.2µM*	nt
Cc1ccc(S(=O)(=O)NC2CCSC2=O)cc1C (configuration not stated)	3%	1%	3	7	0%	-1
CCc1cc2c(=O)c(-c3cnn(-c4ccccc4)c3)c(C)oc2cc1OCC(=O)Nc1ccc(F)c(F)c1	15µM*	4%	3	0	9.2µM*	-1
SMILES	DT40 TDP1 CPT	TDP1 inh	Six1-Eya2 blk	IL1B secr inh	DT40 TDP1 no CPT	CtBP-E1A blk
Cn1c(=O)[nH]c(=O)c2c1nc(CN1CCN(c3ccc(F)cc3)CC1)n2CCc1ccccc1	-13%	5%	2	37	-17%	9
CCC(C(=O)c1ccc2ncccc2c1)c1ccccc1 (configuration not stated)	15µM*	-5%	-2	35	16µM*	nt
COC(=O)N/N=C/c1ccc(OC(=O)/C=C/c2ccco2)cc1	4%	nt	?	-22	-45%	-71*
CNC(=O)CN(c1cccc2ccccc12)S(C)(=O)=O	-6%	7%	3	-12	-10%	3
COc1ccccc1NC(=O)CN1CCN(CC(=O)Nc2ccc(OC)c(OC)c2)CC1	-21%	nt	2	-24	0%	4
O=C(Nc1nnc(C2CC2)s1)C1CCCCC1	-1%	2%	4	15	-3%	nt
O=C(CNc1ccccc1Cl)c1ccc(Br)cc1	?	nt	9	-77*	?	7
CC1CCN(S(=O)(=O)N2CCCC(C(=O)NCc3ccccc3Cl)C2)CC1 (configuration not stated)	-19%	9%	0	-15	-21%	-7
CC(=O)C1N=NCC1c1ccccc1 (configuration not stated)	2%	nt	1	9	-5%	9
Cc1nc2nncn2c(NCc2ccc(Cl)cc2)c1C	2.6µM*	5%	nt	nt	0.82µM*	nt
CC(C)=CC(=O)N1CCC(Oc2cccc(C(=O)NCc3ccccn3)c2)CC1	-21%	nt	3	-1	?	-17
Cc1csc(NC(=O)c2ccc3nc[nH]c3c2)n1	?	nt	0	-12	23µM*	-4
Cc1ccc(S(=O)(=O)c2nc(S(C)(=O)=O)sc2N2CCCCC2C)cc1 (configuration not stated)	?	0%	3	-83*	?	1
